From PubChem BioAssay (EPA / NIEHS) come the findings set out here.

Results filed as inconclusive are left out. Active and inactive are the calls of the source. The calls were made as follows, unless noted: active = hit-call score of the fitted dose curve at least 0.9, where 1 is the maximum; inconclusive = response in the unintended direction; inactive = score below 0.9.

What is called AC50 is the midpoint of the concentration-response curve, whichever way the signal moves.

Tested on in one experiment: not listed separately
Put plainly: Tanguay_ZF_120hpf_TR_legacy: (Legacy) Oregon State University Tanguay Lab 120 Hour Post-fertilization zebrafish Assay for Touch Response (AID 2283667).
Details: not given
A digest of the protocol: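 Binary touch-response endpoint in larvae at 120 hpf after static waterborne exposure from embryo stage (28°C, 0.64% DMSO vehicle, 5 uM trimethyltin chloride as positive control); embryos dead at 24 or 120 hpf excluded; fitted as gain versus DMSO.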
In the case of `C[C@]12CCC(=O)C=C1CC[C@@H]1[C@@H]2CC[C@@]2(C)[C@H]1CC[C@]2(C)O`, the outcome was inactive.

For `CC(C)C(=O)OCC(C)(C)C(OC(=O)C(C)C)C(C)C` (stereo not drawn), the molecule was called inactive.

Take `O=C(O)C(F)(F)C(F)(F)C(F)(F)C(F)(F)C(F)(F)C(F)(F)C(F)(F)C(F)(F)C(F)(F)F`: the outcome was inactive.

Consider `N#Cc1ccc(N(CC(N)=O)CC(F)(F)F)cc1C(F)(F)F`, for which the call was inactive.

`Cc1cccc([N+](=O)[O-])c1`: the call was inactive.

As to `C=CC(=O)NCNC(=O)C=C`, the result was inactive.

For the molecule `Cc1cc(O)ccc1Cl`, the outcome was inactive.

As for `O=NN(c1ccccc1)c1ccccc1`, the call was inactive.

Turning to `Cc1cccc(C)c1N`, the call was inactive.

For the molecule `Oc1c(Cl)c(Cl)c(Cl)c(Cl)c1Cl`, the molecule was called inactive.

On to `O=C(NC(=O)c1cc(F)c(F)cc1Cl)Nc1cc(F)ccc1N1CCC(C(=O)O)CC1`, for which the molecule was classed as inactive.

Regarding `CC1=C2C[C@H]3[C@@H](CC=C4C[C@@H](O)CC[C@@]43C)[C@@H]2CC[C@]12O[C@@H]1C[C@H](C)CN[C@H]1[C@H]2C`, the AC50 was 22.5 µM (active).

As to `Oc1ccc(Cl)cc1Cl`, the outcome was inactive.

Regarding `Cc1ccc(O)c(C)c1`, the result was inactive.

Take `Cc1cc(-c2ccc(N)c(C)c2)ccc1N`: the call was inactive.

For the molecule `Cc1ccccc1[N+](=O)[O-]`, the outcome was inactive.

For the molecule `CO/C=C(/C(=O)OC)c1ccccc1COc1cccc(C(F)(F)F)n1`, the AC50 is 13.2 µM (active).

Take `Cc1ccccc1O`: the call was inactive.

For the molecule `Nc1ccc(-c2ccc(N)cc2)cc1`, the molecule was called inactive.

As to `CCOC(=O)C(O)(c1ccc(Cl)cc1)c1ccc(Cl)cc1`, the result was inactive.

In the case of `O=C(O)C(F)(F)C(F)(F)C(F)(F)C(F)(F)C(F)(F)F`, the molecule was classed as inactive.

On to `CCCCCCCCCc1ccc(O)cc1`, for which the call was inactive.

With `CN(C)CCO`, the molecule was classed as inactive.

Take `ClC(Cl)=C(c1ccc(Cl)cc1)c1ccc(Cl)cc1`: the molecule was called inactive.

`CCCCCCCCOC(=O)c1ccccc1C(=O)OCCCCCCCC`: the outcome was inactive.

In the case of `Clc1ccc(Cl)cc1`, the call was inactive.

With `COS(=O)(=O)OC`, the result was inactive.

For `c1cc2ccc3cccc4ccc(c1)c2c34`, the molecule was classed as inactive.

Read-out in the next experiment: Cytochrome P450 (CYP24A1_1), CYP24A1 (gene 1591)
Kind of experiment: LTEA_HepaRG_CYP24A1_1: Life Technologies and Expression Analysis (LTEA) Assay for Cytochrome P450 (CYP24A1_1) using HepaRG (AID 2283671; active = hit-call score of the fitted dose curve at least 0.9, where 1 is the maximum; inactive = score below 0.9). Particulars: mRNA level, 48 h; actives raise or lower the signal. A digest of the protocol:
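Differentiated human HepaRG cells were exposed in duplicate for 48 h in serum-free induction medium to eight concentrations (top 100 uM, half-log steps, 0.5% DMSO). CYP24A1 mRNA was quantified by TaqMan qRT-PCR, normalized to ACTB, GAPDH and POLR2A, and fitted bidirectionally versus DMSO.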
Regarding `O=C(O)C(F)(F)C(F)(F)C(F)(F)C(F)(F)C(F)(F)C(F)(F)C(F)(F)C(F)(F)C(F)(F)F`, the outcome was inactive.

Regarding `CC1=C2C[C@H]3[C@@H](CC=C4C[C@@H](O)CC[C@@]43C)[C@@H]2CC[C@]12O[C@@H]1C[C@H](C)CN[C@H]1[C@H]2C`, the molecule was classed as inactive.

On to `CCCCCCCCCc1ccc(O)cc1`, for which the molecule was called inactive.

`Clc1ccc(Cl)cc1`: the call was inactive.

Take `COS(=O)(=O)OC`: the outcome was inactive.
